# Bioassay records as filed in PubChem BioAssay.
# FAS-TE inh: FAS thioesterase domain inhibitors, primary screen, biochemical, fluorescence intensity, uHTS; 360,000 tested, 0.67% active; AID 602261, 2012; recombinant FAS-TE, OMFH fluorogenic substrate, fluorescence endpoint; inhibition, % at 15 µM;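 active means compounds whose normalised, plate-corrected inhibition of enzyme fluorescence in the single-dose primary screen is 50% or more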;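 further: 0% = DMSO with enzyme and 100% = substrate without enzyme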
# MPTP inh: mitochondrial permeability transition pore inhibitors, primary screen, biochemical, isolated mouse mitochondria, absorbance; inhibition, % at 10 µM; Ca2+ swelling absorbance, 30 min; 360,000 tested, 1.4% active;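 active means inhibition of 50% or more, scaled per plate between neutral and stimulator controls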;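 further: 0% = DMSO wells given calcium and 100% = 1 mM EGTA wells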
# Myeloid diff 2: induction of myeloid progenitor differentiation, primary screen, cell-based, flow cytometry, MLPCN library; calls only at 10 µM; AID 624256, 2012; ER-HoxA9 myeloid progenitors, lysozyme-GFP differentiation; 360,000 tested, 1% active;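 active means normalized GFP-positive differentiation at or above the plate's own cutoff, the solvent-only control mean plus 3 SD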;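 further: cells exposed to compound for four days before flow analysis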
# rCAG binder: binders of r(CAG) RNA repeats, primary screen, biochemical, fluorescence; inhibition, % at 3 µM; r(CAG) RNA repeat, TO-PRO-1 dye displacement fluorescence; 370,000 tested, 1.3% active;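 active means inhibition above the plate cutoff, the mean of all test compounds on that plate plus 3 SD, cut at about 35% in these data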;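 further: 0% = DMSO alone and 100% = 100 µM mitoxantrone as full dye displacement; higher means more dye released from RNA so lower well fluorescence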
# GRIN3A LBD mod: binders of NR3A ligand-binding domain, primary screen, biophysical, differential scanning fluorimetry, uHTS | NR3A LBD differential scanning fluorimetry, Tm shift; 0% = protein alone, 100% = glycine-bound protein | Tm shift relative to glycine control, % at 25 µM | 340,000 tested, 2.5% active;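 active means melting temperature shift of at least 10% of the positive control shift, at one fixed dose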
# rCAG binder conf: small molecules binding CAG repeat RNA – biochemical, fluorescence, confirmation; 4,300 tested, 70% active; AID 652065, 2013; shares compounds with rCAG binder; r(CAG) RNA repeat, TO-PRO-1 dye displacement fluorescence; inhibition, % at 3 µM;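 active means inhibition above a per-plate cutoff, the mean inhibition of sample wells plus 3 SD, cut at about 35% in these data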;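 further: loss of TO-PRO-1 fluorescence as compound displaces dye from 1x1 AA loop RNA; 0% = DMSO only wells and 100% = 100 µM mitoxantrone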
# DNA CAG counter: displacement of TO-PRO-1 from CAG DNA duplex, counter-screen for rCAG RNA repeat binder project, biochemical, fluorescence, TO-PRO-1 dye, d(CAG) DNA oligo | d(CAG) DNA oligo TO-PRO-1 dye displacement | shares compounds with rCAG binder | 4,300 tested, 94% active | inhibition, % at 3 µM | AID 652068, 2013;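 active means inhibition above its plate's cutoff, the mean test-well inhibition plus 3 SD, cut at about 4.8% in these data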;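 further: 0% = DNA dye mix with DMSO and 100% = 100 µM mitoxantrone; hits displace the dye from DNA and so lower well fluorescence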
# * marks the source's active call; other numbers are inactive results; i = inactive; ? = inconclusive; . = no result given. Hits are enriched below; roughly 5.7% of the tested compounds scored in any of these assays.
SMILES,FAS-TE inh,MPTP inh,Myeloid diff 2,rCAG binder,GRIN3A LBD mod,rCAG binder conf,DNA CAG counter
O=C(NCCc1nnc2ccc(NCc3ccc(F)cc3)nn12)c1ccccc1,-1,1,i,-3,-3,.,.
COC(=O)c1sc2nc(CN3CCN(c4cccc(C(F)(F)F)c4)CC3)[nH]c(=O)c2c1C,3,4,i,8,-4,.,.
COC(=O)c1cccc(NC(=S)Nc2cccc(Cl)c2C)c1,-1,28,i,-1,-5,.,.
COc1cc(/C=C2/C(=O)NN(c3cccc(Cl)c3)C2=O)cc(OC)c1O,-7,4,i,50*,-3,14,6.8*
CCOC(=O)c1ccc(-c2ccc(/C=N/NC(=O)c3cncc(Br)c3)o2)cc1,-15,10,i,-1,6,.,.
CCOc1cc(NC(=O)c2ccccc2[N+](=O)[O-])c(OCC)cc1NC(=O)CC(C)C,-17,0,i,-3,-3,.,.
CN1CCCCC(NC(=O)c2ccc(F)cc2)C1=O (configuration not stated),.,.,.,2,.,.,.
O=[N+]([O-])c1cc2ccccc2c(O)c1O,-2,0,i,7,.,.,.
O=C(CCN1C(=O)S/C(=C/c2ccccc2)C1=O)Nc1ccc(O)c(C(=O)O)c1,6,-1,i,56*,-7,40*,14*
O=C(O)c1cccc(N/N=C(\N=Nc2ccccc2)c2ccccc2)c1,14,5,i,38*,-12,53*,17*
COc1ccc2nc(NC(=O)c3ccc(NS(=O)(=O)c4cccs4)cc3)sc2c1,-3,3,i,65*,25*,66*,29*
CCOC(=O)C1(CCOc2ccccc2)CCN(Cc2ccc(C)o2)CC1,-1,3,i,-8,-1,.,.
Cc1cccc(OCC(=O)Nc2ccncc2)c1,-6,21,i,0,-1,.,.
[C-]#[N+][C@]12C(=O)[C@H](C=C(Cl)[C@@]1(C)C=C)C(C)(C)[C@H]1C(=O)N(C)c3cccc2c31,.,.,.,2,.,.,.
O=Cc1ccc(-c2nc3ccccc3s2)o1,-6,10,i,5,-1,.,.
Cc1cc2oc(C(=O)Nc3ccc(S(=O)(=O)Nc4nccs4)cc3)cc(=O)c2cc1Cl,5,5,i,77*,17*,87*,48*
CNc1ccc(/C=C(\CCC(=O)O)c2nc3ccccc3s2)cc1[N+](=O)[O-],18,1,i,78*,25*,82*,39*
O=C(OC12CCCN(C1)/C(=C/c1cccc(Cl)c1)C2)C1CCCCC1 (configuration not stated),.,.,.,3,.,.,.
COc1ccc([C@@H]2CC=C(C(=O)O)[C@H](c3ccc(C)cc3)N2S(=O)(=O)c2ccccc2C)cc1,-6,0,i,66*,5,63*,26*
COC(=O)c1ccc(COc2ccccc2/C=C/C(=O)c2ccc(OCC(=O)O)cc2)cc1,0,-1,i,56*,-4,64*,24*
O=C(Nc1ccc(C(=O)O)cc1)/C(=C\C=C\c1ccccc1)NC(=O)c1ccccc1Br,4,1,i,54*,6,35*,12*
COc1ccccc1Cn1c(SCC(N)=O)nc2c(oc3ccccc32)c1=O,-13,-1,i,4,1,.,.
N#CC(=C(O)CN1CCN(c2ccccc2F)CC1)c1nc(-c2ccccc2)cs1,-5,9,i,51*,-1,51*,18*
CC(=O)c1ccc(NC(=O)CSc2nc3[nH]ncc3c(=O)[nH]2)cc1,-8,1,i,3,1,.,.
CCc1ccc(S(=O)(=O)/N=C2\C=C(NS(=O)(=O)c3ccccc3)C(=O)c3ccccc32)cc1,-2,13,i,59*,2,89*,66*
SMILES,FAS-TE inh,MPTP inh,Myeloid diff 2,rCAG binder,GRIN3A LBD mod,rCAG binder conf,DNA CAG counter
COc1ccc(C2CC(=O)Oc3cc(C)cc(C)c32)cc1 (configuration not stated),17,1,i,-1,2,.,.
CCOC(=O)c1c(NC(=O)C(C)Sc2nnc(C)c(=O)[nH]2)sc2c1CCCC2 (configuration not stated),-5,2,i,69*,-4,66*,30*
CCN(CC)CCCNC(=O)c1cc(Nc2ccc(OC)cc2)nc2ccccc12,0,-1,i,6,0,.,.
Cc1ccc(OCCCCN2CCCCC2)c(C)c1,-7,-1,i,1,0,.,.
Cc1[nH]c2ccccc2c1N=Nc1ccccc1C(=O)O,-4,6,i,53*,-11,19,5.7*
Cc1cccc2sc(NC(=O)c3ccc(NS(=O)(=O)c4cccs4)cc3)nc12,14,4,i,80*,36*,76*,40*
Cc1ccc(CN2C(=O)S/C(=C\c3ccccc3OCC(=O)O)C2=O)cc1,-4,-5,i,60*,0,64*,18*
CCN(CC)S(=O)(=O)c1ccc(N2CCCC2)c(NC(=O)Cc2c(F)cccc2Cl)c1,9,1,i,0,0,.,.
Cc1cccc(C(=O)N=c2c(C#N)cc3c(=O)n4cccc(C)c4nc3n2Cc2ccco2)c1,20,-1,i,47*,-7,38*,18*
C=CCn1c(=O)/c(=C/c2ccc(Cl)cc2)s/c1=C(\C#N)c1nnc2n1CCCCC2,40,-1,i,3,-1,.,.
CCc1ccc(OCC2NCCc3cc(OC)c(OC)cc32)cc1 (configuration not stated),-2,8,i,-1,-2,.,.
CC1=C(C#N)C(C)(C)C(C#N)=C(C)N1,-8,3,i,2,.,.,.
CCn1c(COc2cccc(C)c2)nnc1SCC(=O)CC(=O)Nc1ccccc1OC,-1,2,i,37*,-3,11,4.6*
CC(C)CN(c1ccccc1)S(=O)(=O)c1nnc(NC(=O)c2ccco2)s1,1,4,?,48*,-1,48*,16*
